# The sample as a whole holds a higher share of hits than the screen did.
# Shiga toxin inh: A qHTS for Small Molecule Inhibitors of Shiga Toxin | Vero cells, Shiga toxin protein synthesis inhibition reporter | inhibition, % at 38.7 µM | 290,000 compounds, 9.2% hits; in the data active = inhibition mostly above about 28%, no sharp cut-off; inactive = mostly below about 43%; also: 0% is about no effect
# Cycloheximide cs: Cycloheximide Counterscreen for Small Molecule Inhibitors of Shiga Toxin; cell reporter, cycloheximide protein synthesis inhibition counterscreen; max response, %; 300,000 compounds, 12% hits; AID 2314, 2010; in the data active = max response mostly above about 13%, no sharp cut-off; inactive = mostly below about 14%; also: read at 38.3 µM for the half of the compounds with a filed dose; 0% is about no effect
# AmpC detergent: qHTS Inhibitors of AmpC Beta-Lactamase (assay with detergent). P00811. AmpC hydrolysis of nitrocefin, absorbance 480 nm, 0.01% Triton. Potency, µM (titrated, usually from 114 µM), inactives show top-dose activity change, negative = inhibition, actives largely listed as inhibitors. 370,000 compounds, 0.041% hits. AID 485294, 2010;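 also: potency is read from the fitted curve at half-maximal effect; 0% = no-compound wells and -100% = no-enzyme wells; nearly all actives have a fitted effect of over 25% in size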
# Target sequence (P00811 whole entry, looked up): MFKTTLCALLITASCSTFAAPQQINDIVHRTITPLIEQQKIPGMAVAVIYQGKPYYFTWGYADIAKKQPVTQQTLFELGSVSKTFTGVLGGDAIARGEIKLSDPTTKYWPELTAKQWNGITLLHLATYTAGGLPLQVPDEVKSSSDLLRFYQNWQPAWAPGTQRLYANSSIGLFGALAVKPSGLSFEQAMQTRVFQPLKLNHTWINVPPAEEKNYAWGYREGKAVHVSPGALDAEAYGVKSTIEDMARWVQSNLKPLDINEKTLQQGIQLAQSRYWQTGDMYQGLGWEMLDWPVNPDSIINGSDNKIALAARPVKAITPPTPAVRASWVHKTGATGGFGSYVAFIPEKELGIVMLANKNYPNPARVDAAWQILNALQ
#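 AmpC (5.3 nM in the dispensed reagent) in 20 mM phosphate pH 7.0 with 0.01% (detergent screen) or 0.0001% Triton X-100 was preincubated with compounds for 15 min at room temperature. Nitrocefin was then added from an 800 uM solution, and hydrolysis was followed at 480 nm.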
# NS1 function inh: qHTS Assay for Inhibitors of Influenza NS1 Protein Function; 270,000 compounds, 0.4% hits; AID 2326, 2010; Potency, µM (highest dose often 46.1 µM), inactives show top-dose activity, positive = more growth; calls by dose curve; also: potency is read from the fitted curve at half-maximal effect; actives are rising curves; nearly all actives have a fitted effect of over 50% in size
#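 Growth recovery, yeast-based: influenza A NS1 expressed in S. cerevisiae causes slow growth, and suppressors are detected by OD600. The parent strain without NS1 is used as positive control.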
# AmpC no deterg: qHTS Inhibitors of AmpC Beta-Lactamase (assay without detergent) | P00811 | AmpC nitrocefin hydrolysis, absorbance 480 nm, 0.0001% Triton | Potency, µM (highest dose often 57.1 µM), for inactives: at the highest dose activity change, negative = inhibition, hits mostly inhibitors | 330,000 compounds, 0.52% hits | AID 485341, 2010;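 also: potency is read from the fitted curve at half-maximal effect; plate controls were no compound for no effect and no enzyme for full effect; nearly all actives have a fitted effect of over 20% in size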
#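 20 mM phosphate pH 7.0 + 0.01% (detergent screen) or 0.0001% Triton X-100; 5.3 nM AmpC reagent; cpd preinc 15 min RT; nitrocefin (800 uM stock) to start; A480 q20 s × 4 min; Activity was normalised to no-enzyme and no-compound control wells.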
# * marks the source's active call; other numbers are inactive results; u = inconclusive; x = no result shown; [ ] = remark or other dose. Unless noted, calls follow the shape of the dose curve; as a rule, active = well fitted curve in the direction sought with a large enough effect; inconclusive = small, poorly fitted or top-dose-only effect, or another doubt; inactive = no such curve, though single readings can be large; an effect the other way counts as inactive or inconclusive.
SMILES,Shiga toxin inh,Cycloheximide cs,AmpC detergent,NS1 function inh,AmpC no deterg
COc1ccc(C(=O)NC(=O)COC(=O)c2ccc3ncsc3c2)cc1,35*,32*,-14%,16%,-3%
CC(OC(=O)CN1C(=O)NC2(CCCC2)C1=O)C(=O)c1ccccc1 (stereo not given),x,x,u,x,5%
Cc1ccc(C(c2nnnn2CCc2ccccc2)N2CCC(C)CC2)cc1 (stereo not given),21,15*,3%,-32%,15%
CC(=O)Nc1cccc(C(=O)OCC(=O)c2ccccc2Cl)c1,125*,35*,u,x,-13%[11.4 µM]
O=C1Nc2ccc(Cl)cc2C12Nc1ccccc1-c1nnc(SCc3ccccc3F)nc1O2 (stereo not given),-48,28*,1%,u,-32%
O=C(NCC(=O)N(c1ccccc1)C(C(=O)NC1CCCCC1)c1ccncc1)c1ccco1 (stereo not given),-23,-1,-11%,-10%,-4%
Cc1ccc2oc(C(=O)Nc3nnc(CC(C)C)s3)cc(=O)c2c1,x,x,12%,x,x
CC(OC(=O)c1ccc(S(=O)(=O)N2CCCCC2)cc1)C(=O)NC1CCCCC1C (stereo not given),-18,-3,-7%,4%,0%
CCCn1c(=O)sc2cc(NC(=O)COc3ccc(Cl)cc3)ccc21,x,x,-1%,x,x
COc1ccc(C(=O)Nc2ccc(NC(=O)c3ccccn3)cn2)cc1,78*,11,-9%,5%,-9%
Cc1ccc(-c2nnc(SCC(N)=O)n2C)cc1,-24,3,1%,-6%,-14%
CC(C)c1cc(C(=O)NCCc2ccccc2)no1,72*,47*,3%,x,-11%
Cc1cc(Cl)ccc1NC(=O)Cn1nnc2sc(-c3ccccc3)cc2c1=O,x,x,11%,x,x
Cc1cccc2c1N(CCCOc1ccccc1)C(=O)C2=O,1,-3,-5%,-121%,-27%
COc1ccc(-n2cc(-c3ccccc3)c3c(=O)[nH]cnc32)cc1,-12,-7,2%,0%,-9%
C/C(=C\C(=O)c1ccc(Br)cc1)Nc1ccc(Cl)cc1,36*,20,11%,11%,-26%
Cc1cc(N2C(=O)CC(N3CCN(c4ccc(C(=O)c5cccs5)cc4)CC3)C2=O)no1 (stereo not given),0,13,0%,-32%,0.5µM*
COc1ccc(C(=O)NNC(=O)C(=O)Nc2cccc3ccccc23)cc1,-5,-11,-6%,-36%,-9%
COc1ccc(NC(C)=O)cc1S(=O)(=O)NC(Cc1ccccc1)C(=O)NCc1ccccc1C (stereo not given),10,16*,u,1%,-8%
CCN(/C=N/c1sc2c(c1C#N)CCCCC2)CC,67*,52*,u,-37%,-3%
CCN(c1ccccc1)S(=O)(=O)c1ccc(Cl)c(NC(=O)Nc2ccc(Cl)cc2C#N)c1,47*,30*,1%,-7%,-47%
C/C(CC(=O)Nc1cc(C)ccn1)=N\NC(=O)c1cccc(C)c1O,69*,26*,-3%,-58%,u
CCN(C[C@H]1N[C@@](CC)(C(=O)OC)[C@H]2C(=O)N(Cc3ccccc3)C(=O)[C@@H]12)S(=O)(=O)c1ccc(C(C)(C)C)cc1,x,x,x,x,-18%
COCCN1CCN(C(=O)C2CCC(=O)N(Cc3ccccc3F)C2)CC1 (stereo not given),-3,-1,3%,7%,-12%
NC(=O)C1CCN(C(=O)COCc2cc(-c3ccc4c(c3)OCO4)on2)CC1,10,17,u,19%,-3%
SMILES,Shiga toxin inh,Cycloheximide cs,AmpC detergent,NS1 function inh,AmpC no deterg
O=C(Nc1cccnc1)c1ccc2c(c1)C(=O)N(CC1CCCO1)C2=O (stereo not given),-1,1,-11%,10%,-8%
Cc1ccn2cc(-c3cccc(NS(C)(=O)=O)c3)nc2c1,59*,60*,1%,2%,-20%
CC(C)NC(=S)NC(=O)c1ccc(-c2ccccc2)cc1,26*,11,-8%,-13%,-21%
COc1ccc(NC(=O)C2CCN(c3nc4ccccc4[nH]3)CC2)cc1OC,x,x,-3%,x,x
COC(=O)c1ccc(OCCOc2ccccc2C)cc1,105,12*,-15%,-4%,-14%
Clc1ccc(OCCOCCNCc2ccccc2)cc1Cl,x,-3,-9%,-28%,30%
Cc1nc2c(-c3ccccc3)c(C)nn2c(SCC(N)=O)c1Cc1ccccc1,8,-2,-7%,-14%,-2%
CC1CC(C)CN(C(=O)C(C)N2CCN(S(=O)(=O)c3cccs3)CC2)C1 (stereo not given),x,x,9%,x,29%
CCc1ccc(NCc2cc3cc4c(cc3n(CC(=O)Nc3ccc(C)cc3)c2=O)OCO4)cc1,x,x,2%,x,x
CCC(C)NS(=O)(=O)c1cc2c3c(c1)CCN3C(=O)CC2 (stereo not given),-12,-5,-12%,0%,-4%

# Source: PubChem BioAssay
